Screening results as filed in PubChem BioAssay.
Rows were chosen to be rich in hits. Some 5.4% of all compounds tested hit in one or more screens of this group.
RORgamma inh – ROR gamma (mouse) transcription inhibition | Potency, µM (highest dose often 53.6 µM), for the others: at the top dose activity change, negative = inhibition, usual class: inhibitors | Drosophila S2 Gal4-RORgamma UAS-luciferase reporter, 20 h | actives 5.4% (n = 310,000); note: potency is the fitted concentration of half-maximal effect; % is set by controls: 0 for no effect and ±100 for the full control effect; nearly all actives have a fitted effect of over 60% in size
Target sequence (P51450 whole entry, looked up, the tested form may be a part): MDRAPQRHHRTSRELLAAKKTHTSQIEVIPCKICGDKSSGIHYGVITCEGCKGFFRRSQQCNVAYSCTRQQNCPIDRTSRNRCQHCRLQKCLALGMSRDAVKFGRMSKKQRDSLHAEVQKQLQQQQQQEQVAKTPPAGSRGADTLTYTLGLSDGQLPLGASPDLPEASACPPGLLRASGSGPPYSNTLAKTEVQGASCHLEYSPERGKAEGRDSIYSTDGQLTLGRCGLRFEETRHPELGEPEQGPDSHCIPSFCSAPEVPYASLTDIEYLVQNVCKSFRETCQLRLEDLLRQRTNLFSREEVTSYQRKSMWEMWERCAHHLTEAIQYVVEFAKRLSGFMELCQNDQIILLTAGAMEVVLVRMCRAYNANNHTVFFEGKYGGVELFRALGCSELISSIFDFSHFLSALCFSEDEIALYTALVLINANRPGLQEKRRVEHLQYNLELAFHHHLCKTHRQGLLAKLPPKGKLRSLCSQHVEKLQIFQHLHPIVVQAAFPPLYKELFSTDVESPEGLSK
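In this cell-based reporter format, copper sulfate (700 uM final) drives Gal4–ROR gamma fusion expression from a metallothionein promoter in Drosophila Schneider cells; compounds preincubated 1 hr, reporter read after 20 hr at ambient temperature.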
p53 reactivator – re-activators of mutant p53 | H1299 p53-A138V BP100-luciferase reporter, luminescence, 24 h | Potency, µM (series often up to 92.2 µM), without a hit: at the highest dose activity change, positive = activation, actives largely listed as activators | actives 0.063% (n = 320,000); note: potency is the fitted concentration of half-maximal effect; % of control where 0% means no effect; nearly all actives have a fitted effect of over 45% in size
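H1299 (p53-null), stable ts p53-A138V + BP100-Luc; 1000 cells/well, Opti-MEM/10% FBS; cpd 4 pt, 1:5; 24 h, 37 deg C, 5% CO2; detection reagent 10 min RT; luminescence.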
Six1-Eya2 inh – Six1/Eya2 interaction inhibition; Q15475+O00167; AlphaScreen GST-Six1/His-Eya2 binding, biochemical; stronger effect = lower value; activity change, % (concentration not given with the values); actives 0.56% (n = 360,000); in the data active = activity change below about -65%; inconclusive = mostly about -30% to -63%; note: % is set by controls: 0 for no effect and ±100 for the full control effect
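AlphaScreen with GST-Six1 and His-Eya2 (5X mix: 250 nM and 500 nM), glutathione donor and nickel acceptor beads; buffer 50 mM Tris pH 8.0, 300 mM NaCl, 1 mM TCEP; 1 h at 37 C in the dark.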
Gal4-VP16 FLuc – counter-screen for ROR gamma inhibitors: Gal4-VP16 reporter | Drosophila S2 Gal4-VP16 UAS-luciferase, luminescence, 20 h | Potency, µM (series often up to 53.6 µM), for the others: at the top dose activity, negative = inhibition, actives largely listed as inhibitors | actives 3.5% (n = 310,000) | AID 2546;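 note: Gal4-VP16 expression switched on by copper sulfate through the metallothionein promoter; potency is the fitted concentration of half-maximal effect; % is set by controls: 0 for no effect and ±100 for the full control effect; nearly all actives have a fitted effect of over 50% in size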
CtBP-E1A inh – CtBP/E1A binding inhibition; AlphaScreen GST-E1A/His-CtBP binding, 1536-well; stronger effect = lower value; activity change, % (no concentration beside the values); actives 0.49% (n = 340,000); in the data active = activity change below about -65%; inconclusive = mostly about -30% to -63%; note: % is set by controls: 0 for no effect and ±100 for the full control effect
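GST-E1A and His-tagged CtBP (125 nM each as 5X stock) were preincubated with pin-transferred compound for 2 h at 37 °C in the dark, then glutathione donor and nickel acceptor beads were added for 1 h before AlphaScreen reading.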
The depositor's hits bear a star; ? = inconclusive; . = no result shown. Unless noted, calls come from the whole dose curve; as a rule, active = well fitted curve in the direction sought with a large enough effect; inconclusive = small, poorly fitted or top-dose-only effect, or another doubt; inactive = no such curve, though single readings can be large; an effect the other way counts as inactive or inconclusive.

SMILES	RORgamma inh	p53 reactivator	Six1-Eya2 inh	Gal4-VP16 FLuc	CtBP-E1A inh
COc1ccc(NC(=S)N2CCN(C/C=C/c3ccccc3)CC2)cc1OC	10µM*	6%	-14	8%	-7
CC(=O)C(Sc1ncnc2sc3c(c12)CCCC3)C(C)=O	11µM*	-3%	2	16µM*	9
Cc1ccc(S(=O)(=O)N2CCN(c3ccnc4cc(Cl)ccc34)CC2)cc1C	16%	1%	-11	?	-7
CCOc1ccc(N2CC(C(=O)Nc3ccccc3C(=O)N3CCOCC3)CC2=O)cc1 (stereo not drawn)	3%	2%	3	1%	-7
CCOc1ccc(-c2nnc(NC(=O)c3ccc(OCC(C)C)c(OC)c3)o2)cc1	0.028µM*	15%	-4	0.025µM*	-1
CNC(=S)Nc1cc2oc3ccccc3c2cc1OC	7.9µM*	15%	-6	13µM*	-2
NC(=O)c1ccccc1N/C=C/C(=O)c1ccc(Cl)cc1	1.4µM*	24%	7	1.6µM*	-9
CCOC(=O)C1=NN(C(=O)c2ccco2)C2(CC2)C1	-4%	2%	0	5%	0
COc1cc(OC)cc(C(=O)O/N=C(\N)c2cccc(C)c2)c1	-32%	13%	18	?	.
N#CC(C#N)=Cc1cn(-c2ncc(C(F)(F)F)cc2Cl)c2ccccc12	11µM*	6%	-1	?	6
O=c1oc(-c2ccccc2)cc(Cl)c1Cl	11µM*	-14%	0	10µM*	-15
CCC(=O)c1cc(F)c(N2CCN(C(=O)Cc3ccccc3)CC2)cc1C	11%	-4%	11	13µM*	-1
COC(=O)N1c2ccccc2C=Cc2ccccc21	-28%	.	-5	5%	-12
COc1ccc(Cl)c(Cn2c(NCc3ccco3)nc3c2c(=O)n(C)c(=O)n3C)c1	-43%	3%	-17	0.0089µM*	-3
CCC(C)C(NC)C(=O)O (stereo not drawn)	-1%	.	.	-7%	.
c1ccc(-c2nnc(-c3ccccn3)c(-c3ccccn3)n2)nc1	-3%	9%	-22	7%	?
C[C@H](CO)N1C[C@H](C)[C@@H](CN(C)S(C)(=O)=O)Oc2ccc(NC(=O)CCN3CCOCC3)cc2C1=O	.	2%	3	.	5
c1ccc2c(c1)CCN(c1nc3cc4c(cc3s1)OCO4)C2	4%	29%	-22	-8%	-25
O=S(=O)(c1ccc(Cl)c(Cl)c1)c1snnc1-c1ccccc1	20µM*	-15%	-2	?	-1
CCC(=O)NC(=S)Nc1ccc2oc(-c3ccc(OC)cc3)nc2c1	11%	27%	-5	-7%	-1
CC1CCN(c2cc(N3CCOCC3)c([N+](=O)[O-])cc2F)CC1	-33%	11%	-13	-7%	-7
COC(=O)c1ccccc1NC(=S)NC(=O)COc1ccccc1Cl	10µM*	-2%	8	?	5
COc1ccc(NC(=S)NC2CCCCCC2)c(OC)c1	3.2µM*	3%	-4	7.1µM*	-10
c1coc(C2=NC(c3ccco3)C(c3ccco3)N2)c1 (stereo not drawn)	.	.	-13	.	1
CC1(C)CC(=O)C(N=Nc2cccc([N+](=O)[O-])c2)=C(O)C1	-37%	?	1	-18%	-2
SMILES	RORgamma inh	p53 reactivator	Six1-Eya2 inh	Gal4-VP16 FLuc	CtBP-E1A inh
CCOC(=O)C(Sc1nnc2c3ccccc3n(CC)c2n1)C(=O)OCC	-32%	-1%	?	?	-72*
Cc1cc(C)cc(Nc2c3c(nc4ncnn24)CCC3)c1	?	-1%	17	13µM*	26
Cc1ccc(S(=O)(=O)N(C)C)cc1NC(=S)NC12CC3CC(CC(C3)C1)C2	5µM*	30%	-10	5.6µM*	13
Cc1ccc(NC(=S)NCCc2c[nH]c3ccccc23)c(C)c1	7.9µM*	-4%	-2	18µM*	.
COc1ccc2c(c1OC)C(=O)N1C2SC[C@H]1C(=O)NC1CC1 (stereo partly drawn)	-13%	8%	7	-9%	1
CN(C)S(=O)(=O)Oc1ccc(C(=O)Nc2cccc(Cl)c2)cc1	?	7%	6	13µM*	1
COc1cccc(C=NC=Nc2cccc(OC)c2)c1	5%	.	.	-6%	.
CCCOC(=O)c1ccc(Oc2c(-c3ccc(OC)cc3O)n[nH]c2C)cc1	7.1µM*	-8%	-1	?	0
